# Source: PubChem (National Center for Advancing Translational Sciences (NCATS))
# Compounds with a hit are over-represented: about 10% of the library has one in this group of screens.
# Six1-Eya2 inh: qHTS Assay for Inhibitors of the Six1/Eya2 Interaction; activity change, % (no concentration beside the values); Homeobox protein SIX1 (Homo sapiens) + Protein phosphatase EYA2 (Homo sapiens), …; AID 651725, 2012; 360,000 tested, 0.56% active; AlphaScreen GST-Six1/His-Eya2 binding, biochemical; stronger effect = lower value; in the data active = activity change below about -65%; inconclusive = mostly about -30% to -63%
# Target sequence (O00167 whole entry, looked up): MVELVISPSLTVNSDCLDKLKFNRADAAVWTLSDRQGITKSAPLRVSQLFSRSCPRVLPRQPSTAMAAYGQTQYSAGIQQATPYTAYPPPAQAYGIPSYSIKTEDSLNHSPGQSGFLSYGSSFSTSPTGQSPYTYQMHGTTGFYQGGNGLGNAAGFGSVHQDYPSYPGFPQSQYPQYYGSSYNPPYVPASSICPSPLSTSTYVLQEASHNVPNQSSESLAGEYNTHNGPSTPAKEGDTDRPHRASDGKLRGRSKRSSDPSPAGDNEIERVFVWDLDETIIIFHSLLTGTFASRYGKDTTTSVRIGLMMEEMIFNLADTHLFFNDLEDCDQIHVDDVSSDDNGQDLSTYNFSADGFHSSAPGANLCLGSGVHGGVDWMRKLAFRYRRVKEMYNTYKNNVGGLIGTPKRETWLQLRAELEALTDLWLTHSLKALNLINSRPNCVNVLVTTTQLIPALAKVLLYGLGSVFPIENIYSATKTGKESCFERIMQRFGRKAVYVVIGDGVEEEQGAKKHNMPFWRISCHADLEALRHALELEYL
# Target sequence (Q15475 whole entry, looked up): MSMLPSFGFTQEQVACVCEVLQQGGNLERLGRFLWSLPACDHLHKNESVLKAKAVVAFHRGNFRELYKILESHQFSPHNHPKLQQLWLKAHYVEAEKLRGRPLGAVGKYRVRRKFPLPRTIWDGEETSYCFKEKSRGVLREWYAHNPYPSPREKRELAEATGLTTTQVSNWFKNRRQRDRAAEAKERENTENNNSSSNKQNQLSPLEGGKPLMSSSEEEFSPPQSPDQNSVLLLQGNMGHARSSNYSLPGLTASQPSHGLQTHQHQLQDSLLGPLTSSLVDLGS
#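 AlphaScreen with GST-Six1 and His-Eya2 (5X mix: 250 nM and 500 nM), glutathione donor and nickel acceptor beads; buffer 50 mM Tris pH 8.0, 300 mM NaCl, 1 mM TCEP; 1 h at 37 C in the dark.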
# HP1b binding inh: HTS for Inhibitors of HP1-beta Chromodomain Interactions with Methylated Histone Tails; Chromobox protein homolog 1 (Homo sapiens), P83916; Potency, µM (doses to about 114 µM), hits mostly inhibitors; 390,000 tested, 0.56% active; AlphaScreen HP1-beta / biotin-H3K9me3 peptide binding; note: nearly all actives have a fitted effect of over 70% in size
#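 Compound inhibition of the preformed complex between 50 nM HP1-beta and 50 nM biotinylated H3K9me3 peptide was read by AlphaScreen. Buffer was PBS pH 7.4 with 0.01% Tween-20. Incubations ran 30 min at room temperature, with 10 ug/mL donor/acceptor beads.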
# JMJD2A Tudor: qHTS Assay for Inhibitors of JMJD2A-Tudor Domain; Lysine-specific demethylase 4A (Homo sapiens), O75164; AlphaScreen JMJD2A-Tudor / H3K4me3 peptide binding; Potency, µM (series often up to 114 µM), usual class: inhibitors; 390,000 tested, 4.4% active; note: nearly all actives have a fitted effect of over 50% in size
# CtBP-E1A blk: qHTS Assay for Inhibitors of the CtBP/E1A Interaction. 340,000 tested, 0.49% active. CtBP / adenovirus E1A interaction (AlphaScreen). AlphaScreen GST-E1A/His-CtBP binding, 1536-well; stronger effect = lower value. activity change, % (no concentration beside the values); in the data active = activity change below about -65%; inconclusive = mostly about -30% to -63%
#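 In 5 uL wells, 23 nL compound meets equimolar GST-E1A and His-CtBP (5X stock 125 nM each) for 2 h, 37 °C. Beads (5X, 50 ug/mL) then 1 h, 37 °C, dark.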
# BAZ2B block: qHTS Assay for Inhibitors of BAZ2B. 360,000 tested, 4.4% active. AlphaScreen BAZ2B-H3K14Ac peptide displacement. Potency, µM (series often up to 114 µM), hits mostly inhibitors. AID 504333, 2011. Bromodomain adjacent to zinc finger domain protein 2B (Homo sapiens), Q9UIF8; note: nearly all actives have a fitted effect of over 60% in size
#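 BAZ2B 50 nM plus b-H3(5-23)K14Ac 50 nM, PBS pH 7.4/0.01% Tween-20, 30 min RT; compound added (max 110 uM), 30 min RT; streptavidin donor/Ni-chelate acceptor beads 10 ug/mL final, 20 min dark; AlphaScreen read.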
# G9a inh: qHTS Assay for Inhibitors of Histone Lysine Methyltransferase G9a; Potency, µM (doses to about 102 µM), usual class: inhibitors; Histone-lysine N-methyltransferase EHMT2 (Homo sapiens), Q96KQ7; 350,000 tested, 8.8% active; G9a H3K9 monomethylation, AlphaScreen, 2 h; AID 504332, 2011; note: nearly all actives have a fitted effect of over 75% in size
#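 Quantitative HTS format: methyltransferase activity on a biotin-tagged H3K9 peptide is measured by AlphaScreen, using a rabbit anti-monomethyl-H3K9 antibody with streptavidin donor and anti-IgG acceptor beads. Final levels are 20 nM enzyme, 500 nM peptide, 20 uM SAM; 2 h RT.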
# Numbers stand for hits; . = inactive; ? = inconclusive; / = no result shown; [ ] = remark or other dose. Unless noted, calls come from the whole dose curve; as a rule, active = well fitted inhibition curve with a large enough effect; inconclusive = small, poorly fitted or top-dose-only effect; inactive = no such curve, though single readings can be large or run the other way.
SMILES,Six1-Eya2 inh,HP1b binding inh,JMJD2A Tudor,CtBP-E1A blk,BAZ2B block,G9a inh
CCn1c(=O)n(CC)c2cc(N3CCCCC3)c(NC(=O)Nc3cc(C)cc(C)c3)cc21,/,.,?,/,?,?
O=C(N/N=C\c1ccc(-c2ccccc2[N+](=O)[O-])o1)C1COc2ccccc2O1 (stereo not drawn),?,.,?,?,?,28µM
COc1ccc(OC)c(-n2c(-c3ccc(O)cc3O)n[nH]c2=S)c1,.,.,3.98µM,.,.,/
CSCCC(NC(=O)/C(=C\c1ccco1)NC(=O)c1ccco1)C(=O)O (stereo not drawn),.,.,.,.,.,?
CCn1cc(C(=O)N2CCN(c3ccccc3)CC2)c(=O)c2cc(S(=O)(=O)N3CCCC3)ccc21,/,.,.,/,/,.
Cc1nn2c(=O)cc(COC(=O)c3ccco3)nc2s1,/,.,.,/,.,.
Cc1noc(C)c1COC(=O)C1CCN(S(=O)(=O)c2c(Cl)cccc2Cl)CC1,.,.,.,.,.,.[0.501 µM]
CSc1cccc(NC(=O)Cn2nnc(C(=O)NCCc3ccccc3)c2N)c1,/,.,.,/,.,.
Cc1ccc(C)c(OCCCC(=O)N2CCOCC2)c1,.,.,?,.,.,44.7µM
CC(OC(=O)c1ccc2c(c1)C(=O)N(Cc1ccncc1)C2=O)C(=O)Nc1cccc(Cl)c1Cl (stereo not drawn),.,.,.,.,.,89µM
COC(=O)[C@H]1C[C@@H]1[C@H](NC(=O)[C@H]1C[C@@H]1[C@H](NC(=O)OCc1ccccc1)c1ccccc1)c1ccccc1,.,.,.,.,.,45µM
COc1cccc(C2/C(=C(/O)c3ccc4c(c3)CC(C)O4)C(=O)C(=O)N2c2nnc(C)s2)c1 (stereo not drawn),.,.,.,.,.,40µM
CCOC(=O)c1ccc(NC(=O)Nc2c[nH]c(=O)[nH]c2=O)cc1,/,.,.,/,.,.
COc1cccc(-n2c(-c3ccc4[nH]c(C)c(C)c4c3)n[nH]c2=S)c1,.,.,?,.,?,/
COc1ccc(NC(=O)c2nc[nH]c2C(=O)Nc2ccccc2C)cc1,.,.,.,.,.,.
O=C(O)c1c[nH]c2c(C(F)(F)F)cccc2c1=O,.,.,25µM,.,?,35µM
COCCNc1nc2c(c(=O)n(C)c(=O)n2C)n1Cc1c(F)cccc1Cl,/,.,.,/,.,.
CCc1ccc(NC(=O)C(C)n2nnc3sc(-c4ccccc4)cc3c2=O)cc1 (stereo not drawn),/,.,.,/,.,3.5µM
Cc1ccc(C)c(N2CCN(C(=O)c3cc(S(=O)(=O)N4CCC(C)CC4)cn3C)CC2)c1,/,.,.,/,.,.
Cc1ccc(S(=O)(=O)CC(=O)N(CCCN2CCOCC2)c2nc3c(F)cccc3s2)cc1,.,.,.,.,.,?
NCCN(Cc1ccc(Cl)c(Cl)c1)c1ccc(Br)cn1,/,.,.,/,/,/
CCOc1ccc(N2CC(NC(=O)/C=C\c3ccc4c(c3)OCO4)CC2=O)cc1 (stereo not drawn),/,.,.,/,.,.
CC(=O)N1CCN(C(=S)c2ccc(Cl)cc2)CC1,.,?,.,.,.,25.1µM
COc1ccc(OC)c(C(=O)NC(CC(N)=O)c2ccc(N3CCCCCC3)c([N+](=O)[O-])c2)c1 (stereo not drawn),.,.,?,.,50µM,?
O=C(Cn1cnc2nc3c(cc2c1=O)CCCC3)N1CCN(c2ccccc2)CC1,/,.,.,/,.,.
SMILES,Six1-Eya2 inh,HP1b binding inh,JMJD2A Tudor,CtBP-E1A blk,BAZ2B block,G9a inh
CCOC(=O)c1scc(-c2ccc(C)cc2)c1S(=O)(=O)N1CCN(c2ccccc2)CC1,/,.,.,/,?,.
COCCN1Cc2cccc(C(=O)Nc3ccc(Cl)cc3Cl)c2C1=O,/,.,.,/,/,?
CCCC(=O)Nc1ccc(NC(=O)c2ccccn2)cn1,.,.,3.2µM,.,.,?
O=C(C1CCCN(Cc2cc(Br)ccc2O)C1)N1CCCCC1 (stereo not drawn),.,.,7.9µM,.,50µM,25µM
CCCCn1c(-c2cccnc2)n[nH]c1=S,.,.,8.9µM,.,.,25µM
CSc1ncc(CN2CCc3c([nH]c4ccccc34)C2c2cccc(O)c2)cn1 (stereo not drawn),.,.,?,.,40µM,/
CCOc1ccc(N=Nc2c(=O)[nH]n3c(=O)cc(C)[nH]c23)cc1,?,.,56µM,?,50µM,?
CC(C)(C)C1CC=C2C(C#N)=C(N)C(C#N)(C#N)C(c3cccs3)C2C1 (stereo not drawn),/,/,/,/,?,50µM
CCOC(=O)c1sc2cccc(F)c2c1S(=O)(=O)N1CCN(c2cccc(Cl)c2)CC1,/,.,.,/,?,8.91µM
CCN1CCCc2cc(CN(CCN3CCOCC3)C(=S)Nc3cc(F)cc(F)c3)ccc21,?,?,35µM,/,10µM,16µM
Cc1nc2c(cc1C(=O)N/N=C/c1ccc(O)c(O)c1)c(=O)n(C)c(=O)n2C,?,.,35.5µM,?,.,?
O=c1cc(-c2ccc(F)cc2)nc(SCc2nc(-c3cccc(C(F)(F)F)c3)no2)[nH]1,/,.,.,/,.,.
O=[N+]([O-])c1ccc(-c2nn(-c3ccccc3)cc2/C=N/n2c(-c3ccncc3)n[nH]c2=S)cc1,.,.,.,.,.,?
C=CCN(C(=O)Cc1cccs1)c1nc(-c2ccc(S(C)(=O)=O)cc2)cs1,.,.,.,.,.,71µM
COc1ccccc1OCCOCCN1CCCC1,.,?,50µM,.,.,25µM
CCc1n[nH]c(=S)n1/N=C/c1ccccc1OCc1ccc(Cl)cc1,.,.,.,.,.,/
CCOC(=O)C1(C)/C(=N/Nc2ccc(Cl)cc2)C(=O)C(=O)N1c1ccccc1 (stereo not drawn),.,?,15.8µM,.,56.2µM,?
CC(=O)N(C)c1ccc(N=Nc2c(C)[nH]n(-c3ccccc3)c2=O)cc1,.,?,?,/,?,35µM
CCOC(=O)c1c(C)n(-c2ccc(OC)cc2)c2ccc(O)c(CN(C)C)c12,.,.,.[11.4 µM],.,.,?
O=C(Nc1ccc(C(F)(F)F)cc1)N1CCC(N2CCCCC2)CC1,/,.,.,/,.,.
Cc1ncc(CO)c(/C=N/NC(=S)Nc2ccc(F)cc2)c1O,-90,?,40µM,-86,3.2µM,.
